# Bioassay records deposited in PubChem by National Center for Advancing Translational Sciences (NCATS).
# MCF10A rereplic = inducers of DNA re-replication in MCF 10A breast cells. MCF 10A DNA re-replication, Hoechst nuclear intensity, 48 h. Potency, µM (doses to about 46.1 µM), inactives show at the top dose activity, positive = re-replication, usual class: activators. 2.9% of 350,000 active; note: % of control where 0% means no effect; nearly all actives have a fitted effect of over 50% in size
# KB-3-1 cytotox = kills parental KB-3-1 adenocarcinoma cells; KB-3-1 viability, CellTiter-Glo ATP luminescence, 72 h; Potency, µM (series often up to 46.1 µM), hits mostly cytotoxic; 1.4% of 400,000 active; note: % is set by controls: 0 for no effect and ±100 for the full control effect; nearly all actives have a fitted effect of over 60% in size
#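 Multi-concentration cytotoxicity screen in KB-3-1 cells grown in DMEM lacking phenol red with 10% FBS. After 72 h at 37 °C with compound, ATP-dependent luminescence was recorded.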
# HT1080-NT tox = kills 2HG-producing HT-1080-NT fibrosarcoma cells. HT-1080-NT fibrosarcoma viability, CellTiter-Glo ATP luminescence, 48 h. Potency, µM (titrated, usually from 46.1 µM), inactives show at the highest dose activity, negative = less viability, hits mostly cytotoxic. 1.6% of 360,000 active. AID 686970;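 note: NT is the 2HG producing partner of a matched IDH1 knockdown line; 0% = DMSO-treated cells and -100% = media-only wells without cells; nearly all actives have a fitted effect of over 55% in size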
#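 Read-out is CellTiter-Glo luminescence after 10 minutes at room temperature, following 48 hours' compound treatment of HT-1080-NT cells (750 cells/well, RPMI, 5% FBS, 37 degrees C).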
# SW480 rereplic = DNA re-replication induction in SW480 cells. SW480 DNA re-replication, Hoechst DNA content imaging, 48 h. Potency, µM (series often up to 46.1 µM), for the others: at the top dose re-replication activation, usual class: activators. 1.8% of 340,000 active; note: % of control where 0% means no effect; nearly all actives have a fitted effect of over 55% in size
#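 Cells (250 per well) received 23 nL compound or DMSO by pin tool and were kept 48 hr at 37 C, 5% CO2. Nuclei were then stained with Hoechst for 40 min and scanned for DNA content.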
# KB-V1 MDR tox = KB-V1 MDR subline cytotoxicity; KB-V1 MDR cells viability, CellTiter-Glo, 72 h; Potency, µM (doses to about 46.1 µM), most hits filed as cytotoxic; 3.4% of 400,000 active; note: % is set by controls: 0 for no effect and ±100 for the full control effect; nearly all actives have a fitted effect of over 60% in size
#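 Cytotoxicity toward P-gp-expressing KB-V1 cells was determined as loss of CellTiter-Glo luminescence after 72 h at 37 degrees C. Compounds were tested in quantitative HTS format across a concentration range, with curves fitted to normalized data.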
# HT1080 IDH1KD tx = kills HT-1080 cells with IDH1 knockdown; AID 686971; Potency, µM (doses to about 46.1 µM), for the others: at the highest dose activity, negative = toxicity, hits mostly cytotoxic; HT-1080 IDH1 knockdown viability, ATP luminescence, 48 h; 2% of 360,000 active;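 note: 0% = DMSO wells and -100% = cell-free medium wells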
#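 Luminescent ATP read-out (CellTiter-Glo, 10 min at room temperature) after 48 h compound exposure at 37 °C gave viability of IDH1-knockdown HT-1080 cells. Activity was normalised to DMSO and cell-free wells, then fitted as concentration-response curves.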
# The depositor's hits bear a star; i = inactive; u = inconclusive; x = not tested or not shown; ! = not active in a repeat; [ ] = remark or other dose. Sampled rows, rich in hits. Any-hit rate of the full collection: about 8%. Calls come from the whole dose curve; as a rule, active = well fitted curve in the direction sought with a large enough effect; inconclusive = small, poorly fitted or top-dose-only effect, or another doubt; inactive = no such curve, though single readings can be large; an effect the other way counts as inactive or inconclusive. Potency is the fitted concentration of half-maximal effect.
SMILES,MCF10A rereplic,KB-3-1 cytotox,HT1080-NT tox,SW480 rereplic,KB-V1 MDR tox,HT1080 IDH1KD tx
CCC1=Nc2cc(C(=O)O)ccc2Sc2ccccc21,2%,i,0%,-3%,i,2%
Cn1nc(C(C)(C)C)cc1NC(=O)Nc1cc(Cl)cc(Cl)c1,u,i,16µM*,u,i,u
Cc1ccc(N(Cc2ccccc2)C(=O)c2ccc(F)c(S(=O)(=O)N3CCOCC3)c2)cc1,12%,u,1%,6%,3.7µM*,-4%
COc1cc2oc(=O)cc(-c3ccc(-c4ccc(OC(F)(F)F)cc4)cc3)c2c(OC)c1OC,u,i,16%,-60%,i,12%
Cc1ccc(-c2csc(/C=C3\SC(C)C(=O)N3CC(=O)Nc3ccccc3F)n2)cc1 (centres undefined),18µM*,i,17%,-3%,u,12%
CC1=NN(c2ccccc2)C(=O)/C1=C\c1cn(CCC#N)nc1-c1ccc(Cl)cc1,1%,i,0%,-37%,i,-6%
O=C(CSc1nnc(-c2ccccc2Cl)n1Cc1ccco1)Nc1ccc2c(c1)OCCO2,5%,i,-5%,15%,i,-4%
CCc1nc2c(OCc3ccc(Cl)cc3)cccn2c1N(C=O)Cc1ccccc1,x,u,23µM*,x,i,u
CCN(Cc1ccccc1)C(=O)c1ccc2c(=O)n3c(nc2c1)CCC3,23%,i,4%,-2%,10µM*,19%
O=C(c1cc(COc2ccc(F)cc2Cl)on1)N1CCC(c2ccncc2)CC1,u,i,-18%,1%,4.1µM*,u
O=C(NC1=NCCS1)c1cc(-c2cccc(Br)c2)nc2ccccc12,u,u,-1%,19%,15µM*,-18%
COC(=O)C1=CN(c2ccc(OC)cc2)C(N)=C(C#N)C1c1ccc(OC)cc1 (centres undefined),x,i,-17%,x,i,-15%
Cc1ccc(N2CC(C(=O)Nc3ccc(Br)cc3)CC2=O)cc1 (centres undefined),x,i,x,x,u,x
CCn1cc2nc(SCC(=O)Nc3cccc(Cl)c3C)n(Cc3ccc(Cl)cc3)c(=O)c2n1,x,i,x,x,u,x
CCN1C(=O)C2(c3ccccc31)c1c(oc3ccc(F)cc3c1=O)C(=O)N2CCCOC (centres undefined),x,i,x,x,i,x
Cc1cccc(C)c1NC(=O)CCC(=O)N1Cc2ccccc2Oc2ncccc21,x,i,x,x,i,x
CCc1cccc(NC(=O)CN(c2ccc(C)cc2)S(=O)(=O)c2c(C)noc2C)c1,12µM*,i,-21%,-37%,u,-8%
O=C(/C=C/c1cn(-c2ccccc2)nc1-c1cccc(Cl)c1)N1CCN(c2ccccn2)CC1,21%,u,-29%,6%,23µM*,-4%
COC(=O)C(=C/C(C)=C/c1cccnc1)C(=O)OC,8.2µM*,u,-25%,u,u,-11%
Cc1ccc2c(c1)-c1nc(-c3ccccc3)cc(-c3ccccc3)c1CO2,x,i,x,x,i,x
COc1ccc(-c2cc(C3CC3)nc(N)c2C#N)cc1,13%,i,-9%,19%,i,-4%
Cc1cccnc1NC(=O)/C=C/c1ccc2c(c1)OCO2,-27%,i,-9%,-34%,u,0%
COc1ccc(-n2nc(C(=O)Nc3ccc(OC)c(OC)c3)c3c4ccccc4n(C)c3c2=O)cc1,u,u,9%,16µM*,u,0%
COc1ccc(-c2cnnc(N/N=C/c3ccc(O)c(OC)c3)n2)cc1,15µM*,4.1µM*,u,16µM*,5.8µM*,5.2µM*
Cc1cc(C(=O)CN2c3cccc4cccc(c34)S2(=O)=O)c(C)n1C,3.7µM*,u,-30%[9.24 µM],3.3µM*,i,15µM*
SMILES,MCF10A rereplic,KB-3-1 cytotox,HT1080-NT tox,SW480 rereplic,KB-V1 MDR tox,HT1080 IDH1KD tx
CC1=C(c2ccc(C)c(C)c2)S(=O)(=O)N=C1N1CCC(C(=O)N2CCC(C(N)=O)CC2)CC1,x,i,x,x,i,x
Cc1nnc(NC(=O)C2CC(=O)N(Cc3ccccc3)C2)s1 (centres undefined),8%,i,u,-1%,i,5%
COC(=O)c1scc(S(=O)(=O)C(C)C)c1N/N=C(\C#N)C(=O)c1ccc(Cl)cc1,6%,u,u,0%,u,u
CCOc1ccc(C(=O)Nc2cccc3ncccc23)cc1Br,0.58µM*,i,-4%,64%,i,0%
CCOC(=O)c1c(Nc2ccc(OCC)cc2)nnc(-c2ccccc2)c1-c1ccccc1,x,i,x,x,i,x
CSc1nc(N(C)NC(=O)c2ccc(F)cc2)c2ccccc2n1,1.8µM*,0.65µM*,u,2.3µM*,1µM*,0.52µM*
Cc1sc2nc(CN3CCOCC3)nc(NS(=O)(=O)c3ccccc3)c2c1C,0%,i,15%,0%,i,14%
Cc1ccc(S(=O)(=O)NCCCNC(=O)c2ccccc2)cc1,-1%,i,10%,-4%,18µM*,2%
Cc1ccc2c(=O)cc(C(=O)Nc3c(C(=O)c4ccc(F)cc4)oc4ccccc34)oc2c1C,x,i,x,x,u,x
COc1ccccc1OCCCCN1CCN(C(c2ccccc2)c2ccccc2)CC1,u,u,u,u,u,18µM*
O=C(c1ccc([N+](=O)[O-])o1)N1CCc2ccccc21,9.2µM*,u,-2%,21µM*,u,u
CN(C)c1ccc(/C=C/c2ccnc3ccc(F)cc23)cc1,x,i,x,x,i,x
CCOc1ccc(C(=O)NCc2ccncc2)cc1OCC,-2%,i,10%,-8%,i,14%
COc1cccc2c1C1COC3C4CC(C(=O)O)C(C(C2)N13)N4C (centres undefined),2.6µM*,u,5.8µM*,u,16µM*,7.3µM*
COc1ccccc1C(=O)N(CN1CCCC1=O)c1cccc(Cl)c1,16%,i,3%,-10%,i,-2%
CCOc1ccc(-c2cc(C(=O)N/N=C/c3cccnc3)c3ccccc3n2)cc1,2.9µM*,8.2µM*,u,7.3µM*,u,u
C=CCn1nc([N+](=O)[O-])nc1Sc1cccc2cccnc12,u,u,u,3.3µM*,8.2µM*,u
Cc1ccc(COc2ccccc2-c2cc(C(=O)N/N=C/c3cccnc3)[nH]n2)cc1,8.2µM*,u,u,57%,u,6.5µM*
